Laboratory results reported in the supplement of paper PMC7156485.
A number with no mark means an inactive call.

Test system: TDF
Assay: H1.0 immunofluorescence intensity relative to DMSO (% of DMSO); higher = stronger H1.0 induction, active = 120 or more
Settings: concentration: 10 µM; 24 h
In short: (§1)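 In 384-well plates holding 800 HCC1569 or TDF cells per well in RPMI with 10% FBS, compounds were tested at 10 µM for 24 h at 37 °C in triplicate. Fixation used 3.7% formaldehyde. Staining used a rabbit anti-H1.0 antibody with an AlexaFluor 647 secondary, plus DAPI. Each value, H1.0 nuclear intensity or cell number, is a median of replicates shown as percent of the plate control, and HCC1569 values were smoothed for positional effects.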
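Further: TDF is a line of transformed human dermal fibroblasts of mesenchymal origin.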

SMILES	H1.0 immunofluorescence intensity
COc1cc(C=Cc2ccccc2)oc(=O)c1 [5,6-Dehydrokawain]	99
CNC1C(O)C(NC)C2OC3(O)C(=O)CC(C)OC3OC2C1O (configuration not stated) [Spectinomycin]	97
CCN(CC)CCCC(C)Nc1ccnc2cc(Cl)ccc12.O=P(O)(O)O.O=P(O)(O)O (configuration not stated) [Chloroquine diphosphate]	94.7
COCc1c(C(C)C)nc(C(C)C)c(C=CC(O)CC(O)CC(=O)O)c1-c1ccc(F)cc1 (configuration not stated) [Cerivastatin]	166 (active)
CCC=CCC=CCC=CCCCCCCCCCC(=O)O [Eicosatrienoic acid]	100
CC(Cc1ccccc1)(NC(=O)CN)c1ccccc1.Cl (configuration not stated)	103
CCCCCCCCCCCCCCCC(=O)NCCc1ccc(O)c(O)c1 [Palmitoyl dopamine]	101
COC1=C2CC(C)=c3c(C(C)=O)c(OC)c(O)c4c3c2c2c(cc(OC)c3c(OC)cc(O)c4c32)C(=O)C1=O [Hypocrellin B]	97.1

Test system: HCC1569
Assay: H1.0 immunofluorescence intensity relative to DMSO (% of DMSO); higher = stronger H1.0 induction, active = 140 or more
Settings: concentration: 10 µM; 24 h
In short: as §1

SMILES	H1.0 immunofluorescence intensity
COc1ccc(-c2ccc3cc(C(=O)O)ccc3c2)cc1C12CC3CC(CC(C3)C1)C2 [Adapalene]	102
COc1ccc(-c2cnc3c(-c4ccsc4)cnn3c2)cc1 [VEGF Receptor 2 Kinase Inhibitor IV]	109
Cl.O=C(O)C1CCCN(CCC=C(c2ccccc2)c2ccccc2)C1 (configuration not stated)	98.1
COC(=O)c1sccc1S(=O)(=O)Nc1ccc(Nc2ccccc2)cc1OC	112
CC(CN1c2ccccc2Sc2ccccc21)N(C)C.Cl (configuration not stated)	112
O=c1[nH]c2ccccc2n1CCN1CCN(c2cccc(C(F)(F)F)c2)CC1	101
O=C1C=C(CO)OCC1=O [5-hydroxy-2-(hydroxymethyl)-4H-pyran-4-one]	92
O=C1C(=O)C(c2ccc(O)c(O)c2)Oc2cc(O)cc(O)c21 (configuration not stated) [2-(3,4-dihydroxyphenyl)-3,5,7-trihydroxy-4H-chromen-4-one]	158 (active)
O=C(O)CNC(=O)C(CS)Cc1ccccc1 (racemic) [DL-Thiorphan]	96.1
CCN(CC)CCNC(=O)c1cc(Cl)c(N)cc1OC [Metoclopramide]	108
C=C1C(=CC=C2CCCC3(C)C2CCC3C(C)CCCC(C)C)CC(O)CC1O (configuration not stated) [Alfacalcidol]	101
C=CCSC[C@H](N)C(=O)O [(2R)-3-(allylsulfanyl)-2-aminopropanoic acid]	90.1
O=C(O)c1cc(-c2ccc(F)cc2F)ccc1O [Diflunisal]	115
CCCNCC(O)COc1ccccc1C(=O)CCc1ccccc1 (configuration not stated) [Propafenone]	103
O=C1NC(=O)C(c2ccccc2)(c2ccccc2)N1 [5,5-Diphenylhydantoin]	100
COc1cc2nc(N3CCN(C(=O)C4CCCO4)CC3)nc(N)c2cc1OC (configuration not stated) [Terazosin]	98.2
Nc1ccc(S(=O)(=O)Nc2ccnn2-c2ccccc2)cc1 [Sulfaphenazole]	106
COc1ccc2cc(C(C)C(=O)O)ccc2c1 (configuration not stated) [Naproxen]	109
COc1cc2c3cc1Oc1c(OC)c(OC)cc4c1C(Cc1ccc(OC(=O)c5ccc([N+](=O)[O-])cc5)c(c1)Oc1ccc(cc1)CC3N(C)CC2)N(C)CC4 (configuration not stated) [E6 Berbamine]	97.7
CC(Cc1ccc(O)c(O)c1)(NN)C(=O)O.O (configuration not stated) [Carbidopa.H2O]	104
COC(=O)C1C(O)CCC2CN3CCc4c([nH]c5ccccc45)C3CC21.Cl (configuration not stated) [Rauwolscine]	95.6
CC12C=CC(=O)C=C1CCC1C2C(=O)CC2(C)C1CCC2(O)C(=O)CO (configuration not stated) [Prednisone]	122
O=c1[nH]c(=O)c2nc3ccccc3nc2[nH]1 [Alloxazine]	92.1
CCCCCCCCCCCCCCCC(=O)OCC(COP(=O)(O)O)OC(=O)CCCCCCCCCCCCCCC (configuration not stated) [Dipalmitoylphosphatidic acid]	107
